In all, about 24,000 sequences were measured (“enrichment r”: median about 0.99, highest 2% from about 3.7 on). The sample as a whole holds a higher share of the highest values than the screen did.
T1: UNK ZnF1-3 (human, UniProt Q9C0B0 31-174)
T1 sequence: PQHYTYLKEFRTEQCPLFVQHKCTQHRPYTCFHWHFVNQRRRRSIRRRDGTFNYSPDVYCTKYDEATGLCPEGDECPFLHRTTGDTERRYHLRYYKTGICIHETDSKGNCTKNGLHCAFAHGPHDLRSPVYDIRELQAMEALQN

B1: 74654529_74654649_2250_CDS_ENSG00000113161_ENST00000287936|human|control|control (ssRNA)
RNA: GGGAGUUCUACAGUCCGACGAUCUCUGACAACCUUGGCUGGAAUGACAGCUUCACAAACAACAGAUUUUCCUCUUCCCUCUAUCCAAUUUAUAGCAGCAGGUUUCUUGUCAGUACAAUAGUUACCACUAACGGCUAGAAUCUGCAACAGAGGAUUGAGCAUCA
B2: chr22:19452774:19452775:-_ENSG00000070010_ENST00000399523|hu_hu|hu_hu_hu_mus_False|18_88 (ssRNA)
RNA: GGGAGUUCUACAGUCCGACGAUCCUUCUCAUUGUAGUUGAUAGCAAUCACAUCCCCAGUCGUCAGACAGGCGAAGUUUCUCAAUGCAUUUUCUAAUACCGCUUUAGGGUUGGUAAUGUCCAGGAAGUCUGGGCUCUGAGGCUGCAACAGAGGAUUGAGCAUCA
B3: chrX:100667754:100667755:+_ENSG00000126945_ENST00000316594|hu_hu|FALSE|FALSE (ssRNA)
RNA: GGGAGUUCUACAGUCCGACGAUCUCCGUAUCUAUGAUCAGACAUUCCUGAAAAACAGUAAUUGAGGUCUCUUCCAAAUCUAUCAGACCCAAAGCCAUAUCCAUCAUUAUAGCCACCAUAGUCAUCAUAGCCUCCAUACCCUCCCAACAGAGGAUUGAGCAUCA
B4: 31508769_31511148_1743_CDS_ENSG00000113360_ENST00000513349|human|control|control (ssRNA)
RNA: GGGAGUUCUACAGUCCGACGAUCAGGGUGGGCCUUUUUGCGUUUGAUUUCUGCAAUAACGUCAAAAACUUCAGAGUCUGAGCUGCUAGAACAGGUGCUGUCCUCAUCAGACUCACACUCGGAUUCACUGGAACUCUCUAAAUCCAACAGAGGAUUGAGCAUCA
B5: chr3:127788656:127788657:+_ENSG00000058262_ENST00000243253|hu_mus|motif|central (ssRNA)
RNA: GGGAGUUCUACAGUCCGACGAUCAAUUCACUUCUACUGGUUUUUUGCCAAUGCCAGAAAAAGCAAAAUUUCAAAUUGGAAAUUUCCGGGCACUUUACACAGUGGAAUGAAAAGAUAUGAAAUUUUAAAAAAAAUUAAAAAAAACAACAGAGGAUUGAGCAUCA
B6: chr3:154749246:154749247:-_ENSMUSG00000053870_ENSMUST00000066568|mus_hu|FALSE|FALSE (ssRNA)
RNA: GGGAGUUCUACAGUCCGACGAUCGCCAUUUUUAUUAUUAAAAAUAGAAUUACAGUUGAGGAGAGAAGUGCCAGUGAAUACUUAGAACUUCACUGGACCAAAAGCCUCAAAAAAGAUGGAAAAAUUCCAAAGGUAUGCUUAGAACAACAGAGGAUUGAGCAUCA
B7: chr3:127788656:127788657:+_ENSG00000058262_ENST00000243253|hu_hu|motif|central (ssRNA)
RNA: GGGAGUUCUACAGUCCGACGAUCCACUUUCACAGUUCUUUUUGCCAGUGCCAGGAUAAAAAGCAAAAUUUUAAAUUGGAAAAUGUCGGGCACUUUACACAGUGGAAUGAAAGAAUACGAAAUUCAAAAACAUUAUUAAAAGUCCAACAGAGGAUUGAGCAUCA
B8: 95941554_95941674_2216_3pUTR_ENSG00000164938_ENST00000448464|human|control|control (ssRNA)
RNA: GGGAGUUCUACAGUCCGACGAUCGCCAGAGUGGUUAAAGAUUUUGCCUGAAGUUAAAACAAAAAAUGAAAAGUCACUUGGACUGCAGGGAAGAAUACUUACAAUACAAGGCAAUUAAAAAAAAAAAAAGAAAAAAGUUGAGCCCAACAGAGGAUUGAGCAUCA
B9: chr16:94664382:94664383:+_ENSMUSG00000040785_ENSMUST00000117648|mus_hu|motif|central (ssRNA)
RNA: GGGAGUUCUACAGUCCGACGAUCAAAAGCUGGUGCUGAAGAUGAAUCUGACACUGGUUUAGACUUUACAUCUGGUUUAAAUUCCCGGGCAGCUGGAUUCAGUUGUAGUUUAACUCGUACAUACUCCCCUGCUUUUGAAAUUUCCAACAGAGGAUUGAGCAUCA
B10: chr1:163112212:163112213:-_ENSG00000143248_ENST00000313961|hu_hu|hu_hu_hu_mus_False|48_48 (ssRNA)
RNA: GGGAGUUCUACAGUCCGACGAUCUUUUAUUAUCAGUAAGAGUGAGUUACAUACUAGGCAAAGUAUUGGAUACAAUAAUCAGGAAACAAACACAAUUGGUCCAGAAUUUAAAACUUUAUGAGCGAAGUGCUGGCACAGGACUUACAACAGAGGAUUGAGCAUCA
B11: chr17:65740002:65740003:+_ENSG00000130935_ENST00000581375|hu_hu|hu_hu_hu_mus_False|48_58 (ssRNA)
RNA: GGGAGUUCUACAGUCCGACGAUCAACAAAUCUUUCUUCCCUGGACGAACAGGAAGAUUCAUAUUAAAAAAAAUAUAUGUCUAUGAAGGAGAAUUGAGUGGCCACACCUUUACUCCCAGCACUUUGGGAGGUGGAUCUCUGAGUCAACAGAGGAUUGAGCAUCA
B12: 140276459_140277056_1559_CDS_ENSMUSG00000040945_ENSMUST00000038893|mouse|control|control (ssRNA)
RNA: GGGAGUUCUACAGUCCGACGAUCGUCUCGCGCUAUCACCAAGGAGUGUGAAUAGCCCAUGGCCACCUGUUCGGAGAAGAUGCCAUCCAGAGUCUUCACCUCCUGGGCCGCAGUAGAAGACUUGGGCUUGUGGUCCCCAUACCCCAACAGAGGAUUGAGCAUCA
B13: chr18:77696836:77696837:-_ENSMUSG00000025427_ENSMUST00000026494|mus_mus|FALSE|FALSE (ssRNA)
RNA: GGGAGUUCUACAGUCCGACGAUCUCCUCGGGAUAGAGGGAUGAGAGGGCUUAGGAAUGUAGGGAGGGGAGGGAAGACAGAGAGCAGACUUGAGGUGGGGAAAGAGGCCUGGGGGAGGGGGCACGAGUGACAAGUGAAAGGAUUCAACAGAGGAUUGAGCAUCA
B14: chr11:71671816:71671817:+_ENSG00000137522_ENST00000530137|hu_hu|FALSE|FALSE (ssRNA)
RNA: GGGAGUUCUACAGUCCGACGAUCGCGAUGAGGAUGAGGACCAUUUCAGCAUGCAUAGCUUCAUGGCCACGGUGCUUGGCAUGCAUGCGUGCGUGCUCGACCCUCAUCCAGCUCCCGUUCCCCAGCAGCACCACCUCCAACCUCCAACAGAGGAUUGAGCAUCA

These binders were tested against T1, UNK ZnF1-3 (assay: nsRBNS (natural sequence RNA bind-n-seq); RBNS binding buffer (assumed for nsRBNS): 25 mM Tris pH 7.5, 150 mM KCl, 3 mM MgCl2, 0.01% Triton X-100, 500 ug/ml BSA, 20 U/ml SUPERase-In, 4 C; UNK is unkempt and MSI1 is Musashi-1; names of the RNAs are library labels; protein concentration not given here; high values mean tight binding).

Row | Binder | binding signal [enrichment R]
1 | B1 | 1.16
2 | B2 | 0.83
3 | B3 | 1.11
4 | B4 | 0.49
5 | B5 | 6.28
6 | B6 | 2.22
7 | B7 | 4.09
8 | B8 | 12.6
9 | B9 | 1.16
10 | B10 | 1.39
11 | B11 | 1.64
12 | B12 | 0.829
13 | B13 | 2.5
14 | B14 | 0.585
